Data taken from the supplement of paper PMC13380429.
Values without a mark were called inactive.

Tested on: Vero E6 infected with SARS-CoV-2
Experiment: inhibition of SARS-CoV-2 cytopathic effect; higher = more antiviral protection, active = above 15
Conditions: 48 h

SMILES | inhibition of SARS-CoV-2 cytopathic effect (1 nM) | inhibition of SARS-CoV-2 cytopathic effect (8.33 nM) | inhibition of SARS-CoV-2 cytopathic effect (100 nM) | inhibition of SARS-CoV-2 cytopathic effect (833.33 nM) | inhibition of SARS-CoV-2 cytopathic effect (10000 nM)
CC(C)(COP(=O)(O)OP(=O)(O)OC[C@H]1O[C@@H](n2cnc3c(N)ncnc32)[C@H](O)[C@@H]1OP(=O)(O)O)[C@@H](O)C(=O)NCCC(=O)NCCS [coenzyme-A] | -2.14% | 0.97% | 2.41% | 1.91% | 2.93%
Nc1ccc(S(=O)(=O)Nc2ccnn2-c2ccccc2)cc1 [sulfaphenazole] | 2% | 2.26% | 1.62% | 2.18% | -0.83%
CN(C)NC(=O)CCC(=O)O [daminozide] | -0.2% | 2.15% | 0.35% | 0.11% | 1.18%
CON(C)C(=O)[C@H](O)[C@H](Cc1ccccc1)NC(=O)c1cc2cc(Cl)ccc2[nH]1 | -0.47% | 0.53% | 1.7% | 1.24% | 4.39%
CCc1cnc(N2CCC(c3nc(COc4ccc(-n5cnnn5)cc4)cs3)CC2)nc1 | 1.55% | -3.29% | -4.15% | -3.29% | 0.22%
NC(=O)c1ccc(I)c([N+](=O)[O-])c1 [iniparib] | 0.64% | 1.76% | 0.16% | 2.29% | 3.53%
CC1(C)CC(=O)c2c(C(F)(F)F)nn(-c3ccc(C(N)=O)c(N[C@H]4CC[C@H](O)CC4)c3)c2C1 | 1.9% | 1.97% | -3.3% | -1.33% | -0.66%
C[n+]1ccc(C(=O)NCc2ccccc2)cc1 [enisamium-iodide] | -0.64% | 7.37% | -0.6% | 4.79% | 0.11%
COc1ncc(-c2ccc3c(Nc4cc(Oc5cc(F)cc(F)c5)cc(C(=O)O)c4)c(S(=O)(=O)NC4CC4)cnc3c2)c(OC)n1 | 0.82% | 2.2% | 0.69% | 2.71% | 1.3%
CCCC[C@]1(CC)CS(=O)(=O)c2cc(CNC(CC(=O)O)CC(=O)O)c(OC)cc2[C@@H](c2ccccc2)N1 | 3.94% | 3.04% | 5.12% | 1.44% | 1.53%
COc1ccccc1CN[C@H]1CCCN[C@H]1c1ccccc1 | -0.59% | -1.96% | 2.38% | -1.82% | -3.19%
O=C(Oc1cc(S(=O)(=O)c2ccccc2)ccc1[N+](=O)[O-])c1ccc(Cl)cc1 | 0.83% | 0.6% | -2.99% | -0.23% | -0.09%
O=C(O)Cn1nnc(-c2cc(N3CCC(Oc4cc(F)ccc4Br)CC3)no2)n1 | -0.51% | -0.71% | 1.39% | -0.54% | 1.73%
COc1cc([S+](C)[O-])ccc1-c1nc2cccnc2[nH]1 (stereo not given) [sulmazole] | -0.6% | 3.93% | 0.23% | -1.34% | -0.68%
O=c1cc(-c2ccccc2)oc2cc(O)c(O)c(O)c12 [baicalein] | 1.61% | 3.69% | -0.24% | -2.55% | -5.11%
COc1ccc(CCN2CCN(CCCc3ccccc3)CC2)cc1OC [cutamesine] | 1.71% | 0.69% | 3.33% | 2.23% | -5.76%
O=C(O)c1ccccc1C(=O)Nc1ccc(-c2ccccc2)cc1 [kartogenin] | 3.34% | 2.53% | 0.87% | 1.12% | 1.02%
CCCc1ncc(C[n+]2ccccc2C)c(N)n1 [amprolium] | 7.17% | 1.36% | 4.43% | -0.09% | 0.03%
CC1(N2CCC(n3c([C@@H]4CCCNC4)nc4ccccc43)CC2)CCCCCCC1 | 0.07% | 0.4% | -0.65% | -3.36% | 83.5% (active)
COCC(=O)O[C@]1(CCN(C)CCCc2nc3ccccc3[nH]2)CCc2cc(F)ccc2[C@@H]1C(C)C [mibefradil] | -2.83% | 0.22% | -2.5% | -0.56% | 62.1% (active)
COc1ccc2c(C)nc(Nc3nc(C)c(C)c(O)n3)nc2c1 [madrasin] | -1.29% | 0.26% | 1.24% | 0.66% | 30.8% (active)
CCOC(=O)c1c(/C(C#N)=C\N)c2ccc(Cl)c(Cl)c2n1C | -0.1% | 0.69% | 0.36% | 0.1% | -2.18%
COC(=O)[C@@H]1C[C@H](OC(C)=O)C(=O)[C@H]2[C@@]1(C)CC[C@H]1C(=O)O[C@H](c3ccoc3)C[C@]21C [salvinorin-A] | -2.48% | -1.89% | -1.61% | -0.35% | 0.69%
Nc1nc2c(ncn2COC(CO)CO)c(=O)[nH]1 [ganciclovir] | 0.29% | 0.09% | 2.75% | -1.42% | -1.71%
